Bioassay records (PubChem BioAssay)
Most compounds without a hit are left out; they make up all but 3.3% or so of the library.
FXN GAA850 act = increases GAA850 frataxin promoter reporter activity; activation, % at 6 µM; 360,000 tested, 0.56% active; AID 540364; HEK293 lucGAA850 FXN promoter luciferase reporter, 24 h; percent of 10 µM SAHA response;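 active = activation above the average of all compounds screened plus 3 SD, cutoff fixed separately per campaign, cut at about 7.5% in these data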;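 also: 0% = DMSO wells and 100% = 10 µM SAHA wells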
MITF act = increases MITF-driven TRPM1 promoter luciferase signal; SK-MEL-5 TRPM1-promoter luciferase, 24 h; % of positive control, neutral wells = 0; activation, % at 12.5 µM; 300,000 tested, 0.75% active; AID 588334;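 active = mean activation of at least 80% with every replicate also reaching 80%; inconclusive = mean reaches 80% but some replicate falls short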;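 also: 0% = neutral control wells and 100% = parthenolide positive control wells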
esBAF inh = blocks esBAF chromatin remodeling in mouse ES cells; AID 602393; 350,000 tested, 2% active; reporter increase, % at 12.5 µM; Bmi1-luciferase knock-in reporter, 24 h; 100% = twice the neutral-well signal; in the data active = activation above about 40%; inconclusive = no clear call, values can overlap the other calls;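 also: 0% = median of the plate's neutral control wells and 100% = double that signal; a rise in the Bmi1 reporter signal indicates esBAF inhibition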
Wnt bcat act = activators of Wnt/beta-catenin signaling; AID 743398; Wnt/beta-catenin reporter cell assay, activator, plate reader; 300,000 tested, 1.2% active; activation, % at 9.35 µM; in the data active = activation above about 30%, passing the limit was not always enough; inconclusive = no clear call, values can overlap the other calls;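 also: 0% = neutral control wells and 100% = positive control wells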
Statin myotox sup = suppressors of simvastatin-induced myotoxicity in C2C12 myotubes; ATP luminescence, 48 h; scaled: DMSO 0, geranylgeraniol control 100; 330,000 tested, 0.78% active; AID 602340; rescue of ATP level, % at 7.49 µM;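 active = mean ATP rescue above about 67%, or every replicate alone reaching that limit, limit read from the data, passing the limit was not always enough; inconclusive = no clear call, values can overlap the other calls; inactive = mean under the limit and some replicate under it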;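 also: myotubes were challenged with 10 µM simvastatin during compound exposure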
An asterisk follows results filed as active; ? = inconclusive; nt = no result given.

SMILES	FXN GAA850 act	MITF act	esBAF inh	Wnt bcat act	Statin myotox sup
COc1ccccc1C#Cc1ccc2c(c1)O[C@@H](CN(C)Cc1ccccc1)[C@@H](C)CN([C@H](C)CO)S2(=O)=O	nt	nt	-5.6	nt	15.1
O=C(Nc1ccc2c(c1)[C@@H]1C[C@@H](CC(=O)N3CCCCC3)O[C@H](CO)[C@@H]1O2)C1CCOCC1	nt	nt	-7.2	nt	6.9
O=C1c2ccccc2NC(c2ccc(-c3ccc(C(F)(F)F)cc3)o2)N1O (stereo not given)	-0.9	-25.6	-1.2	5.5	-8.5
CC1=CC(C)(C)N2C(=O)C3(C(C#N)=C(N)OC4=C3C(=O)CC(C)(C)C4)c3c(C)c(C)cc1c32 (stereo not given)	-0.5	-8.5	-2.9	-3.4	92.4*
CCCCCCCSc1nnc(-c2ccccc2N)c(=O)[nH]1	-0.6	7.5	-5.0	-1.3	-8.0
COc1ccc(C#Cc2cnc3c(c2)C(=O)N([C@H](C)CO)C[C@H](C)[C@@H](CN(C)C(=O)CC2CC2)O3)cc1	nt	nt	-21.3	nt	8.1
COc1ccc(-c2csc(Nc3ncccn3)n2)cc1C	3.8	72.9	?	38.3*	1.4
O=C(N=C1N=C2C=CC=CN2Cc2ccccc21)c1ccc(S(=O)(=O)N2CCOCC2)cc1	2.0	84.0*	nt	-0.9	nt
N/C(=N\c1nc2ccccc2o1)NC(=O)/C=C/c1ccccc1	-5.4	14.3	nt	2.1	nt
O=C(Nc1nc2ccc([N+](=O)[O-])cc2s1)c1ccco1	nt	nt	nt	52.3*	nt
CN1CCN(C(=O)C[C@@H]2C=C[C@H](NC(=O)Nc3ccccc3F)[C@H](CO)O2)CC1	nt	nt	-3.1	nt	-10.5
O=C(Nc1nccs1)c1ccc(CSc2ccccc2)o1	7.2	?	39.1	38.1*	17.0
CCCC1CCC(c2ccc(OCC)cc2)=CC1=O (stereo not given)	3.1	67.5	28.9	52.7*	-15.7
Cc1ccn2cc(-c3cccc(NC(=O)C(C)C)c3)nc2c1	3.9	34.1	nt	-1.0	nt
Cc1cc(-c2nnc(-c3cc4ccccc4oc3=O)o2)c(C)n1-c1ccccc1	1.9	nt	54.0*	nt	-1.8
COc1ccc(-c2c(C)c3ccc(OCC(C)=O)cc3oc2=O)cc1	nt	nt	68.3*	26.9	nt
CCN(CC)Cc1c(O)ccc2c(=O)c(-c3ccc(Cl)cc3)coc12	1.4	25.9	12.7	1.4	3.5
C[C@@H]1CN([C@@H](C)CO)S(=O)(=O)c2ccc(C#Cc3ccc(F)cc3)cc2O[C@H]1CN(C)C(=O)CN(C)C	nt	nt	-3.0	nt	20.8
O=C(Nc1ccc2nc(-c3cccs3)c(-c3cccs3)nc2c1)NC1CC1	-0.6	-2.9	-7.7	nt	3.3
COc1cccc(C2Nc3ccccc3C(=O)N2c2ccc(F)cc2)c1O (stereo not given)	2.8	100.8*	?	19.0	2.9
CCCC(=O)Nc1ccc2c(c1)C(=O)N(C)[C@@H]1CC[C@@H](CC(=O)NCCOC)O[C@@H]1CO2	nt	nt	-2.4	nt	12.8
COc1ccccc1NC(=O)N(C)C[C@H]1Oc2ncc(C#CC(C)C)cc2C(=O)N([C@@H](C)CO)C[C@@H]1C	nt	nt	1.0	nt	22.2
O=C(COc1ccccc1Cl)c1ccc[nH]1	1.5	44.2	nt	24.9	nt
O=C(NC1CC1)c1ccc2c(Cl)c3c(nc2c1)CCCC3	3.0	71.5	47.1*	22.0	-3.2
C#CCNC(=O)/C=C/c1ccc(C)cc1	5.2	91.4*	32.3	27.5	4.4
SMILES	FXN GAA850 act	MITF act	esBAF inh	Wnt bcat act	Statin myotox sup
O=C(Nc1ccc(Cl)cc1)c1csc([C@@H]2O[C@H](CO)[C@@H](O)[C@H]2O)n1	2.3	nt	45.1*	2.0	-0.6
OCC1OC(n2ccc3c(SCc4ccccc4)ncnc32)C(O)C1O (stereo not given)	4.5	54.8	87.7*	32.4*	-7.4
Cc1cc2nn(-c3ccccc3)nc2cc1NC(=O)c1cccs1	2.2	48.5	nt	30.9*	nt
C[C@H](CO)N1C[C@H](C)[C@@H](CN(C)C(=O)c2ccncc2)OCCCC[C@H](C)Oc2ccc(NC(=O)c3ccccc3)cc2C1=O	nt	nt	4.7	nt	nt
CO[C@H]1CN(C)C(=O)c2cc(NS(=O)(=O)c3ccccc3F)ccc2OC[C@H](C)NC[C@@H]1C	nt	nt	-5.3	nt	5.0
C/C=C/c1cnc2c(c1)C(=O)N([C@@H](C)CO)C[C@@H](C)[C@@H](CN(C)C(=O)C1CCCCC1)O2	nt	nt	3.6	nt	24.4
COc1ccc(CCNC(=O)CSc2ccc3ccccc3c2)cc1OC	-0.8	2.1	nt	0.0	nt
C[C@@H]1CN([C@@H](C)CO)C(=O)c2cc(NC(=O)Nc3cccc4ccccc34)ccc2O[C@@H](C)CCCCO[C@H]1CN(C)C(=O)NC1CCCCC1	nt	nt	-2.1	nt	8.9
O=C(COc1ccc(Cl)cc1Cl)NC(=O)NC1CCCC1	5.3	126.6*	48.0*	21.0	-8.9
COc1ccc(NC(=O)C2Cc3cccc(OC)c3O/C2=N\O)cc1 (stereo not given)	-0.4	-1.3	4.5	15.1	-5.7
COc1cc(/C=N/NC2=NCCCCC2)ccc1O	-0.4	13.3	2.8	0.4	-9.4
CSc1ccc(CNc2ccccn2)cc1	4.5	nt	36.1	-2.6	81.6*
O=C(COc1ccc2ccccc2c1)NNC(=O)Cc1cccc2ccccc12	-0.9	0.2	-0.9	-7.1	114.2*
COc1ccc2c(c1)CCc1sc(NC(=O)c3ccco3)nc1-2	1.9	58.1	22.6	nt	-1.2
Cc1ccc(SCCC(=O)N2CCC(C)CC2)cc1	4.0	nt	59.0*	?	1.9
CCN1C(=O)CC(N2CCN(c3ccc(C(=O)c4ccccc4)cc3)CC2)C1=O (stereo not given)	2.9	48.2	54.8*	-0.8	-5.0
COc1cccc(N=c2oc3ccc(OC)cc3cc2-c2nc3ccccc3[nH]2)c1	3.9	-8.7	7.8	20.3	-18.6
O=C(Nc1cccc(F)c1)Nc1ccc2c(c1)CCC2	2.0	?	63.9*	34.0*	-12.0
O=C(O)COc1ccc2c3c(c(=O)oc2c1)CCC3	-2.0	1.0	-2.3	-1.9	116.7*
CC(C)COc1ccc(C(=O)Nc2ccccc2[N+](=O)[O-])cc1	4.9	49.4	nt	79.6*	nt
COc1cc(C(=O)OCC(=O)c2c[nH]c3ccccc23)ccc1OCC(=O)N1CCOCC1	-1.0	-7.9	8.7	-0.4	5.5
Cc1ccc(Cn2ccsc2=NC(=O)COC(=O)c2ccc(O)cc2O)cc1	4.5	40.8	47.2*	6.4	-9.6
CCN(CC)S(=O)(=O)c1ccc2oc(C(=O)NC3CCCc4ccccc43)c(C)c2c1 (stereo not given)	2.2	-13.4	-5.7	nt	-3.7
COc1ccc(OC)c(C(=O)COC(=O)c2ccccc2O)c1	1.6	nt	41.5*	nt	6.1
COc1ccc(NC(=O)C2Cc3ccccc3O/C2=N\O)cc1 (stereo not given)	4.3	86.1*	31.3	9.8	2.3
C[C@@H]1CN([C@@H](C)CO)C(=O)c2cc(NS(=O)(=O)c3ccc(F)cc3)ccc2O[C@@H](C)CCCCO[C@H]1CN(C)C	nt	nt	-0.4	nt	27.4
CC(C)n1nnnc1SCC(=O)N1N=C(c2cccs2)CC1c1cccs1 (stereo not given)	3.7	59.8	71.1*	4.6	0.7
COCC(=O)Nc1ccc2c(c1)C(=O)N(C)C[C@@H](OC)[C@H](C)CN(Cc1cccc(F)c1)[C@@H](C)CO2	nt	nt	0.8	nt	-2.2
COc1ccc(C(=O)/C=C/Nc2ccc(C)cn2)cc1OC	6.0	18.1	60.5*	nt	-7.9
